Source: the supplement of paper PMC10338343
± gives the standard deviation. Whole data set: some 8,200 sequences, median “pre-steady-state target cleavage rate” near 0.024, cut for the highest 2% near 1.3. Only a selection was taken, and the highest values are over-represented in it overall.

System: MIWI (PIWIL1) piRISC loaded with L1MC piRNA (30 nt)
Assay: pre-steady-state target cleavage rate (min^-1); MIWI and MILI are mouse PIWI proteins and EfPiwi is from a freshwater sponge; tags in brackets are library labels; higher = faster piRNA-guided slicing of the target
Conditions: guide: L1MC piRNA 5'p-UAACUAAAUACUAUGCAAGCUGUAGGUCCU
In short: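 Cleave-'n-Seq reactions paired 0.1 nM transcribed, DNA-blocked target RNA library with 1 nM active affinity-purified piRISC holding one synthetic guide, plus or minus 500 nM GTSF1 partner protein, in HEPES–potassium acetate buffer at 33 °C for 0–8 or 0–960 min. After sequencing of uncleaved targets and normalisation to depth and weakly complementary targets, the pre-steady-state cleavage rate was taken from a burst-and-steady-state fit. Three trials were pooled, and k3 was capped at 0.0001 min^-1.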

[1] = auxiliary factor: 500 nM mouse GTSF1
[2] = auxiliary factor: none (no GTSF1)

| Sequence | pre-steady-state target cleavage rate [1] | pre-steady-state target cleavage rate [2] |
| --- | --- | --- |
| UCCACCUUCAGCUUGCAUAGUAUUUAGUAA | 0.628 ± 0.038 | 0.0237 ± 0.0045 |
| UCGACCUACACCUUGGAUAGUAUUUAGUUA | 0.854 ± 0.076 | 0.0364 ± 0.0044 |
| UCCUGCUACACGAUGCAUAGUAUUUAGUAA | 0.396 ± 0.032 | – |
| UCGAGCUACAGCUUGGAUAGUAUUUAGUUA | 1.11 ± 0.086 | 0.0477 ± 0.0076 |
| AGCACGUACAGCUUGCAUAGUAUUUAGUUA | 1.28 ± 0.043 | 0.064 ± 0.011 |
| UCCUGGAACAGCAUGCAUAGUAUUUACUUA | 0.446 ± 0.045 | 0.0279 ± 0.0094 |
| UCCUGGAUGUGCUUGGAUAGUAUUAAGUUA | 0.0897 ± 0.022 | 0.00634 ± 0.0041 |
| AGGUCCUACAGCUUGCAUAGUAUUAAGUUA | 0.381 ± 0.034 | 0.054 ± 0.013 |
| AGGACCACAGCUUGCAUAGUAUUUAGUUA | 1.29 ± 0.066 | 0.0967 ± 0.019 |
| UCCUGGAUGAGCUUGCUAUGUAUUUAGUUA | 0.00494 ± 0.0027 | 0.00308 ± 0.0029 |
| UCCUGCUACAGCAUGCAUAGUAUUUAGUAA | 0.655 ± 0.063 | 0.00614 ± 0.0024 |
| UCCUGCUUCAGCUUGCAUAGUAUUUAGUAA | 0.537 ± 0.036 | 0.0275 ± 0.0068 |
| UCGACCAACAGCUAGCAUAGUAUUUAGUUA | 1.08 ± 0.046 | 0.0286 ± 0.0073 |
| UCCUCGAACAGCUUGCAUAGUAUUUAGAAA | 0.474 ± 0.043 | 0.00694 ± 0.0025 |
| UGUGACCUACAGCUUGCAUAGUAUUUAGUUA | 1.45 ± 0.063 | 0.0959 ± 0.018 |
| UCCUGGAACAGCUUGCAUAGUAUUAUGUUA | 0.169 ± 0.023 | 0.013 ± 0.0044 |
| UCGACCUACAGGUUGCAUAGUAUUUAGUUA | 1.14 ± 0.053 | 0.0468 ± 0.0088 |
| AGUGACCUACAGCUUGCAUAGUAUUUAGUUA | 1.38 ± 0.056 | 0.0885 ± 0.015 |
| AGGACCGUACAGCUUGCAUAGUAUUUAGUUA | 1.16 ± 0.061 | 0.0943 ± 0.019 |
| UCCACCUACAGCUUGCUUAGAAUUUAGUUA | 0.2 ± 0.025 | 0.00583 ± 0.0018 |
| UCCUGGUAAAGCUUGCAUAGUAUUUAGUUA | 0.551 ± 0.037 | 0.0419 ± 0.0086 |

| Sequence | pre-steady-state target cleavage rate [1] | pre-steady-state target cleavage rate [2] |
| --- | --- | --- |
| UGGACCUACUAGCUUGCAUAGUAUUUAGUUA | 0.63 ± 0.036 | 0.0509 ± 0.01 |
| UCGAUCCUACAGCUUGCAUAGUAUUUAGUUA | 1.49 ± 0.042 | 0.0686 ± 0.013 |
| AGGACCUGCAGCUUGCAUAGUAUUUAGUUA | 1.38 ± 0.088 | 0.0689 ± 0.014 |
| UCCACGAUCAGCUUGCAUAGUAUUUAGAAA | 0.444 ± 0.044 | 0.00814 ± 0.0028 |
| UCCUGGAUGUCCAUGCAUAGUAUUUUGUUA | 0.00484 ± 0.0039 | – |
| UCCUCUACAGCUUGCAUAGUAUUUAGUUA | 1.34 ± 0.047 | 0.0659 ± 0.011 |
| UGGAUCUACAGCUUGCAUAGUAUUUAGUUA | 1.57 ± 0.062 | 0.0958 ± 0.019 |
| UGCACCUACAGCUUGCUUAGUAUUUAGUUA | 1.25 ± 0.092 | 0.031 ± 0.0064 |
| AGGUCCUACAGCUUGCAUAGUAUUUAGUUA | 1.43 ± 0.054 | 0.111 ± 0.019 |
| UCCUGGAACAGCUUGCUUAGUAUUUAGUUA | 1.14 ± 0.053 | 0.0404 ± 0.0098 |
| UCCUGGAUGUCGAACGAUAGUAUUUAGUUUA | < 0.0001 | – |
| UCCUGGAUGUCGUAGCAUAGUAUUUAGUUA | 0.0153 ± 0.005 | – |
| UCCUGCAUACAGCUUGCAUAGUAUUUAGUUA | 1.63 ± 0.12 | 0.0686 ± 0.013 |
| UCCUGCUACAGCUUGCAUUCUAUUUACAAA | 0.0158 ± 0.0068 | – |
| UCCACCUACAGCUUGCUUAGUUUUUAGUUA | 0.175 ± 0.017 | 0.0103 ± 0.002 |
| UCCUCCUACAGCUUGCAUUGAAUUUAGUUA | 0.183 ± 0.018 | 0.00617 ± 0.0025 |
| UCCUCCUACAGCUUGCAUUGUAUUAAGUUA | 0.309 ± 0.026 | 0.00813 ± 0.0024 |
| UCCUGGAUGUGCUUGCAUACUAUUUAGUUA | 0.0877 ± 0.01 | 0.0191 ± 0.0037 |
| UCGACCUACAGCAUGCAUAGUAUUUAGUAA | 0.99 ± 0.072 | 0.0189 ± 0.0064 |
| UGGACCUACAGCUUGCAUAGUAUUUAGUCA | 0.934 ± 0.05 | 0.0559 ± 0.011 |
| AGGACCUAUCAGCUUGCAUAGUAUUUAGUUA | 1.25 ± 0.055 | 0.0769 ± 0.013 |

| Sequence | pre-steady-state target cleavage rate [1] | pre-steady-state target cleavage rate [2] |
| --- | --- | --- |
| UCCUGCUACAGCUUGCAUAGUAUUUUGUAA | 0.274 ± 0.043 | 0.009 ± 0.0031 |
| UCGACCUAGCAGCUUGCAUAGUAUUUAGUUA | 1.34 ± 0.058 | 0.0726 ± 0.016 |
| UCGACGUACAGCUUGGAUAGUAUUUAGUUA | 1.24 ± 0.042 | 0.0503 ± 0.0083 |
| UCCUGGAUGUCCUUUCAUAGUAUUUAGUUA | 0.0134 ± 0.004 | – |
| ACGACCUACAGCUUGGAUAGUAUUUAGUUA | 1.68 ± 0.067 | 0.0728 ± 0.011 |
| AGAACCUACAGCUUGCAUAGUAUUUAGUUA | 1.43 ± 0.047 | 0.0851 ± 0.013 |
| CGGACCUACAGCUUGCAUAGUAUUUAGUUA | 0.743 ± 0.028 | 0.06 ± 0.0088 |
| UGGACCUACAGCUUGCAGUAGUAUUUAGUUA | 0.00477 ± 0.0038 | – |
| UCGACCUACAGCUUGCAUAGUAUUUAGUUUA | 1.27 ± 0.058 | 0.0631 ± 0.0099 |
| ACGACCUACAGCUAGCAUAGUAUUUAGUUA | 1.3 ± 0.052 | 0.0406 ± 0.0091 |
| UGGAGGUACAGCUUGCAUAGUAUUUAGUAA | 0.794 ± 0.065 | 0.0463 ± 0.0071 |
| UCGUCCAACAGCUUGCAUAGUAUUUAGUUA | 1.4 ± 0.044 | 0.0771 ± 0.014 |
| UGGACCAACAGCUAGCAUAGUAUUUAGUUA | 1.36 ± 0.059 | 0.0347 ± 0.0073 |
| UCCUGGUACAGCUUGGAUAGUAUUUAGUAA | 0.421 ± 0.095 | 0.0149 ± 0.0041 |
| ACGUCCUACAGCUUGCAUAGUAUUUAGUUA | 1.52 ± 0.055 | 0.0835 ± 0.013 |
| UGGACUUACAGCUUGCAUAGUAUUUAGUUA | 1.45 ± 0.063 | 0.081 ± 0.013 |
| UCCUGGAUGAGCUUGCAUUGUAUUUACUUA | 0.0649 ± 0.016 | 0.00906 ± 0.0031 |
| UCCACCUAGCAGCUUGCAUAGUAUUUAGUUA | 0.833 ± 0.057 | 0.0454 ± 0.0087 |
| UCCUGCUACAGCUUGCAUUGUUUUUAGUUA | 0.0845 ± 0.0095 | 0.00988 ± 0.0021 |
| UCCACCUACAGCUUGCAUAGAAUUUACAAA | 0.308 ± 0.054 | – |
| UGGACCUACAGCUUGCAUAUAUUUAGUUA | 0.429 ± 0.067 | 0.00298 ± 0.0022 |
